This passage reports inhibition results from PubChem BioAssay AID651718 (The Scripps Research Institute Molecular Screening Center, 2012).

Out of some 360,000 compounds screened, about 2,700 (0.75%) were called active. The sample holds actives, similar compounds and a random draw of the others, so the mix is not that of the screen. Cut-off read from the data, not from the text of the source: active = inhibition above about 4.5%; inactive = the rest.

This assay has as its system Methionine sulfoxide reductase A (Bos taurus). Put plainly: inhibition of methionine sulfoxide reductase A – biochemical, absorbance, bovine, HTS, primary screen (AID 651718).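 Note: 0% = vehicle wells with enzyme and 100% = reference inhibitor wells.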 Particulars: purified bovine MsrA, absorbance read-out; at 15.5 µM; stronger effect = higher value.
What is called inhibition is the drop in the measured response relative to a control, in per cent. With `Cc1cc(C(=O)N/N=C/c2ccc(N3CCOCC3)cc2)c(C)o1`, the inhibition was 5.02% (active). For `CCN(c1ccccc1)S(=O)(=O)c1ccc2[nH]c(=O)[nH]c2c1`, the inhibition was 2.53% (inactive).

In the case of `CC(C)CC(CC(C)C)=NNC(=O)c1ccc(CSc2nncn2C)cc1`, the inhibition is -0.77% (inactive). For the molecule `O=C(CNC(=O)C1COc2ccccc2O1)N/N=C/c1cc(Br)c(O)c(Br)c1` (configuration not stated), the inhibition is 4.96% (active). As for `COc1cc(OC)cc(C(=O)NCCSCc2ccc(Cl)cc2)c1`, the inhibition was -2.11% (inactive).

On to `Cc1nc2nc(SCC(=O)Nc3cccc(F)c3)[nH]c2cc1Br`, for which the inhibition was -0.88% (inactive). Consider `CC(C)CNc1cccc2c1S(=O)(=O)N[C@H](C)CO2`, for which the inhibition was 0.24% (inactive). Then `COC(=O)C1=C(C)N(Cc2ccccc2C(F)(F)F)C(=NCc2ccc(OC)cc2)NC1c1cccc(C(F)(F)F)c1` (configuration not stated), with -3.43% (inactive); and `CCOC(=O)C/C(C)=N\Nc1ccc([N+](=O)[O-])cc1[N+](=O)[O-]`, with 12.8% (active); and `C=CCN=C1NC(c2ccccc2)C(C(=O)OC)=C(C)N1Cc1ccc(C(F)(F)F)cc1` (configuration not stated), with -1.03% (inactive). Consider `O=C(/C=C/Sc1ncn[nH]1)c1ccc(Cl)cc1`, for which the inhibition was 5.19% (active). For the molecule `CC1(C(=O)NCc2ccccc2)CN(S(C)(=O)=O)CC(=O)N1CC(F)(F)F` (configuration not stated), the inhibition is -0.74% (inactive). Regarding `COc1cc(C=NC2CCCCC2)ccc1O`, the inhibition is 3.96% (inactive). For the molecule `O=C(CC(=O)c1cccnc1)c1ccccc1`, the inhibition was 2.87% (inactive). As to `CSC1=NCCN1C(=O)c1ccc(S(=O)(=O)N2CCOCC2)cc1`, the inhibition is 0.32% (inactive). Consider `O=S(=O)(c1cccs1)N1CCCc2nc(-c3ccc(Br)cc3)ccc21`, for which the inhibition is 0.56% (inactive). `COc1ccc(/C=C2\SC(=N)N(c3ccc(F)cc3)C2=O)cc1`: the inhibition was -0.72% (inactive). Regarding `CCOC(=O)c1c(NC(=S)NC(=O)/C=C/c2cccs2)sc(C)c1C`, the inhibition is -0.71% (inactive). Turning to `CCCCC(=O)Nc1ccccc1N1CCN(c2ccc(F)cc2)CC1`, the inhibition was -1.12% (inactive). As to `CN(C)S(=O)(=O)c1cccc(NC(=S)N/N=C/C(=O)c2ccccc2)c1`, the inhibition was 1.15% (inactive). Consider `Cc1ccc(Nc2ccc(C(N)=O)cc2[N+](=O)[O-])cc1`, for which the inhibition was 11.1% (active). Consider `COc1ccc(S(=O)(=O)NC(C)c2ccccc2)cc1C(=O)N1CCCCC1` (configuration not stated), for which the inhibition is 0.8% (inactive). Turning to `CN1CCN(CC(=O)C23CC4CC(CC(C4)C2)C3)CC1`, the inhibition was -0.74% (inactive).

Take `C/C(=N\OCC(=O)Nc1ccc(Br)cc1)c1cccs1`: the inhibition is 0% (inactive).

`CCN(C(=O)CSc1nnc(-c2ccncc2)o1)c1ccccc1`: the inhibition is -1.04% (inactive). `Nc1ccn([C@@H]2O[C@H](C(=O)N[C@H]3CCCCNC3=O)[C@@H](O)[C@H]2O)c(=O)n1`: the inhibition was -0.17% (inactive). For the molecule `COc1ccc(CC(=O)c2ccc(O)cc2O)cc1OC`, the inhibition was 5.45% (active).

With `COc1ccccc1-c1n[nH]c2c1[C@H](C)CC[C@H]2C(C)C`, the inhibition is 12.6% (active). With `C=CCN1C(=O)N(Cc2ccccc2)c2ccccc2S1(=O)=O`, the inhibition was 3.26% (inactive). Take `CC(=O)c1ccc(S(=O)(=O)NCC2CCN(C(=O)C(=O)c3cccs3)CC2)cc1`: the inhibition was 0.56% (inactive). On to `Cc1ccc(S(=O)(=O)c2c(N)n(C)c3nc4ccccc4nc23)cc1`, for which the inhibition is 4.64% (active). `N/C(=N\OS(=O)(=O)c1cccc([N+](=O)[O-])c1)c1ccncc1`: the inhibition was -0.51% (inactive). For the molecule `Nc1nc2c(ncn2[C@@H]2O[C@H](C(=O)N[C@H](Cc3ccccc3)C(=O)NCC3CCCCC3)[C@@H](O)[C@H]2O)c(=O)[nH]1`, the inhibition was 0.66% (inactive). The same measure for `Cc1ccc(S(=O)(=O)N(C)c2ccc(OCC(=O)NC3=NCCS3)cc2)cc1`: -0.97% (inactive); for `COC(=O)c1cc2c(c3c4cc(F)ccc4n(S(=O)(=O)c4ccccc4)c13)C(=O)N(Cc1ccccc1OC)C2`: 1.35% (inactive). For `CCC(C(=O)OC)n1cnc2scc(-c3ccc(C)cc3)c2c1=O` (configuration not stated), the inhibition was 2.62% (inactive). On to `Cc1ccc(N2CCN(C3=NC(=O)/C(=C\c4cccs4)S3)CC2)cc1`, for which the inhibition was 5.14% (active). For the molecule `O=Cc1cn(-c2ccccc2)nc1-c1ccccn1`, the inhibition was 9.1% (active).

With `Cc1ccccc1C(CC(=O)c1cccs1)C(C#N)C#N` (configuration not stated), the inhibition was 5.15% (active). In the case of `Cc1ccc(/C=N/NC(=O)Cn2nc(C)c(Br)c2C)o1`, the inhibition was 1.58% (inactive). With `O=C(Cc1ccc([N+](=O)[O-])cc1)N/N=C/c1ccco1`, the inhibition is 1.04% (inactive). With `Cc1ccc(C)c2[nH]c(=O)c(CN(Cc3cccnc3)C(=S)NCc3ccco3)cc12`, the inhibition was 0.59% (inactive). With `COC(=O)Cn1cnc2scc(-c3ccc(C)c(C)c3)c2c1=O`, the inhibition is 4.6% (active). The same measure for `O=[N+]([O-])c1ccccc1/C=N/n1c(COc2ccccc2)n[nH]c1=S`: 0.65% (inactive). Then `COc1ccc(C2/C(=C(/O)c3ccccc3)C(=O)C(=O)N2c2ncccn2)cc1OC` (configuration not stated), with 1.66% (inactive). Take `COc1ccc(C2=NS(=O)(=O)N(C)C(C(=O)N(C)Cc3ccccc3)=C2)cc1`: the inhibition was 3.53% (inactive).

Consider `NC(=O)CSc1nnc(NC(=O)c2ccc(Br)o2)s1`, for which the inhibition was 4.64% (active). `COc1ccc(/C=C(\NC(=O)c2ccccc2)C(=O)NCCN2CCOCC2)cc1OC`: the inhibition was 2.05% (inactive).

For `COc1ccc(CNS(=O)(=O)c2cc(Br)ccc2Br)cc1`, the inhibition was 0.62% (inactive). On to `O=C(O)c1ccc(N/N=C/c2ccc3ncccc3c2)cc1`, for which the inhibition was 5.15% (active). With `CC1(C(=O)N/N=C/c2cc3c(cc2Br)OCO3)CC1(Br)Br` (configuration not stated), the inhibition was 2.89% (inactive). Regarding `COC(=O)[C@]12C[C@H](CC(=O)NCc3ccc(OC)c(OC)c3)C(=O)N(Cc3ccccc3)C1=C[C@H](C(C)C)O[C@@H]2C1CC1`, the inhibition was 0.87% (inactive). As to `O=C(O)C(CCc1ccccn1)c1ccccc1` (configuration not stated), the inhibition was -0.84% (inactive). As for `O=c1[nH]c(-c2ccccc2)cn1C1CCN(Cc2ccc(-c3nc4ccc(F)cc4nc3-c3ccccc3)cc2)CC1`, the inhibition is 1.06% (inactive). On to `COc1cccc(CC(=O)N2CCN(C(=O)C(=O)c3cccc(C(F)(F)F)c3)CC2)c1`, for which the inhibition was -0.48% (inactive). Regarding `CCOc1cc(/C=N/NC(=O)c2cccc(S(=O)(=O)N3CCOCC3)c2)ccc1OCC(=O)N(C)C`, the inhibition was 4.25% (inactive). Turning to `Cc1occc1C(=O)N/N=C/c1ccc(-c2cccc([N+](=O)[O-])c2)o1`, the inhibition was 4.99% (active).

Regarding `COC(=O)[C@]1(Cc2ccccc2)NC=C(C(=O)c2ccccc2)[C@@H]1c1cccc(OC)c1`, the inhibition is 1.03% (inactive). Turning to `COCCNC(=S)N(C)[C@H]1C[C@H]2c3[nH]c4ccccc4c3CCN2C[C@H]1[C@H](C)O`, the inhibition is 0.16% (inactive).

For the molecule `CN(C)c1ccc(/C=N/NC(=O)c2ccc(Cn3cc(Br)cn3)o2)cc1`, the inhibition is 4.19% (inactive). Regarding `O=c1c(F)cn(C2CCCO2)c(=O)n1Cc1ccccc1Cl` (configuration not stated), the inhibition was 0.2% (inactive). `Cc1ccc2nc(SCc3nnc(-c4ccccc4[N+](=O)[O-])o3)c(C#N)cc2c1`: the inhibition is -0.69% (inactive).

Turning to `COc1cc2cc(C(=O)N/N=C/c3cccc(OC)c3OC)[nH]c2cc1OC`, the inhibition is 5.39% (active). For the molecule `COc1ccc(CN2CCNC(=O)C2CC(=O)N(C)Cc2ccccn2)cc1OC` (configuration not stated), the inhibition is -0.62% (inactive). On to `COC(=O)CSc1nnc(NC(=O)CCc2ccccc2)s1`, for which the inhibition is 0.95% (inactive).

As to `COc1ccc(Cl)cc1NC(=O)CN(C)C(=O)c1cn(-c2ccccc2)nc1-c1cccs1`, the inhibition is 0.13% (inactive). Take `CCc1c(-c2ccccc2OC)ncn1CCc1ccccc1OC`: the inhibition was 0.48% (inactive).

Regarding `CN1C(=O)C(CC(=O)Nc2ccccc2)S/C1=N/c1nccs1` (configuration not stated), the inhibition was 1.53% (inactive). As for `CC1CC(=NNC(=O)C2COc3ccccc3O2)CC(C)(C)C1` (configuration not stated), the inhibition was -0.12% (inactive). On to `COC(=O)c1cc2c(c3c4ccccc4n(S(=O)(=O)c4cccc(C)c4)c13)C(=O)N(Cc1ccccc1)C2`, for which the inhibition is 0.16% (inactive). Turning to `CC(C)(C)OC(=O)N/N=C/c1ccc(C(=O)O)cc1`, the inhibition was 1.73% (inactive). As to `O=C(NS(=O)(=O)c1cccs1)[C@H]1O[C@@H](n2ccc(=O)[nH]c2=O)[C@H](O)[C@@H]1O`, the inhibition was -0.74% (inactive). In the case of `CCOc1cccc(NC(=O)Cn2nc(-c3ccc4c(c3)OCCO4)ccc2=O)c1`, the inhibition is -0.18% (inactive). The same measure for `Cc1cccc(C(=O)NC2CCN(CC(=O)Nc3cccc(Cl)c3)CC2)c1`: -0.97% (inactive); for `CCCOc1ccc(/C(O)=C2/C(=O)C(=O)N(CCN(C)C)C2c2ccc(OC)c(OC)c2)cc1` (configuration not stated): 1.66% (inactive). `CCN(CC)C(=O)c1sc(NC(=O)c2ccco2)c(C#N)c1C`: the inhibition is 4.94% (active). Take `Cc1ccc(NC(=O)CC2S/C(=N/N=C3\CCCc4ccccc43)NC2=O)cc1` (configuration not stated): the inhibition was -0.26% (inactive). Regarding `COC(=O)C(C(=O)OC)c1ccccc1NS(=O)(=O)c1cccc2ccccc12`, the inhibition was -0.65% (inactive). The same measure for `CN(C)C(=O)N1CCN(C(=O)[C@@H](Cc2ccccc2)NC(=O)[C@H]2O[C@@H](n3ccc(N)nc3=O)[C@H](O)[C@@H]2O)CC1`: 0.17% (inactive); for `Cc1ccccc1C(=O)N[C@H](C(=O)N1CCC[C@H]1C(=O)NCc1ccccc1)C(C)C`: 0.08% (inactive). For `CC1(C)CC(=O)C=C(c2ccc3ncccc3c2)C1`, the inhibition was 0.6% (inactive). In the case of `COc1ccc(CCNC(=O)CCc2ccccc2O)cc1OC`, the inhibition was -1.41% (inactive). Consider `C=CCOc1ccc(C2/C(=C(\O)c3c(C)[nH]c(C(=O)OC)c3C)C(=O)C(=O)N2CCN(C)C)cc1` (configuration not stated), for which the inhibition was 1.79% (inactive). In the case of `COc1ccc(/C=C(/NC(=O)c2ccco2)C(=O)Nc2ccc(C(C)=O)cc2)cc1`, the inhibition is 6.24% (active). On to `COCC1CCN(C(=O)C2CCC(=O)N(CC3CCCCC3)C2)CC1` (configuration not stated), for which the inhibition was -0.21% (inactive). On to `O=S1(=O)c2c(cccc2N2CCCCC2)O[C@H](COCc2ccccc2)CN1C1CC1`, for which the inhibition is -0.51% (inactive). `CCOc1cc(-c2noc(CCC(=O)N3CCOCC3)n2)ccc1OC`: the inhibition was -1.14% (inactive).
